High-throughput results: PubChem BioAssay, National Center for Advancing Translational Sciences (NCATS)
Shiga inhibitor – A qHTS for Small Molecule Inhibitors of Shiga Toxin; AID 2315, 2010; 290,000 compounds, 9.2% hits; Vero cells, Shiga toxin protein synthesis inhibition reporter; inhibition, % at 38.7 µM; in the data active means inhibition mostly above about 28%, no sharp cut-off; inactive means mostly below about 43%; further: 0% is about no effect
Cycloheximide cs – Cycloheximide Counterscreen for Small Molecule Inhibitors of Shiga Toxin | 300,000 compounds, 12% hits | cell reporter, cycloheximide protein synthesis inhibition counterscreen | AID 2314, 2010 | max response, %; in the data active means max response mostly above about 13%, no sharp cut-off; inactive means mostly below about 14%; further: read at 38.3 µM for the half of the compounds with a filed dose; 0% is about no effect
Pf growth 48h – Primary qHTS for delayed death inhibitors of the malarial parasite plastid, 48 hour incubation; P. falciparum luciferase growth in erythrocytes, 48 h; Potency, µM (doses to about 28.7 µM), inactives show at the highest dose activity change, negative = inhibition, most hits filed as inhibitors; 310,000 compounds, 5.9% hits; further: potency means the concentration at half of the fitted maximal effect; on the % scale 0 is the no-effect control and ±100 the full control effect
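A one-generation exposure of luciferase-tagged malaria parasites in RPMI 1640/Albumax erythrocyte culture, 37 C and 5% CO2. Inhibition is inferred from decreased luminescence after adding detection reagent.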
Pf growth 96h – Primary qHTS for delayed death inhibitors of the malarial parasite plastid, 96 hour incubation | P. falciparum luciferase reporter growth, 96 h | Potency, µM (titrated, usually from 28.7 µM), without a hit: top-dose activity change, negative = inhibition, actives largely listed as inhibitors | 320,000 compounds, 6.9% hits | AID 504834, 2011; further: potency means the concentration at half of the fitted maximal effect; on the % scale 0 is the no-effect control and ±100 the full control effect
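P. falciparum expressing integrated firefly luciferase, in erythrocytes at 2% hematocrit, 0.05% parasitemia, incubated with compounds 96 h at 37 C, 5% CO2. Growth inhibition read as loss of luminescence; two-generation exposure targets delayed-death apicoplast inhibitors.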
NS1 inh – qHTS Assay for Inhibitors of Influenza NS1 Protein Function; Potency, µM (top dose mostly 46.1 µM), inactives show at the top dose activity, positive = more growth; 270,000 compounds, 0.4% hits; calls by dose curve; further: potency means the concentration at half of the fitted maximal effect; actives are rising curves; nearly all actives have a fitted effect of over 50% in size
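Compounds were scored for reversing the slow growth caused by influenza A NS1 in S. cerevisiae, measured by optical density at 600 nm. Assay medium contained 2% galactose at pH 6.0; NS1-free yeast of the same strain were the positive control.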
* hit, by the source's call; ? = inconclusive; nt = no result shown; [ ] = remark or other dose. Hits are enriched below; roughly 21% of the tested compounds scored in any of these assays. Unless noted, the call rests on the fitted dose curve; in most records, active means well fitted inhibition curve with a large enough effect; inconclusive means small, poorly fitted or top-dose-only effect, or another doubt; inactive means no such curve, though single readings can be large or run the other way.

SMILES	Shiga inhibitor	Cycloheximide cs	Pf growth 48h	Pf growth 96h	NS1 inh
O=C(NNC(=O)c1ccccc1O)c1ccco1	96.9*	26.7*	250.0%	-28.8%	nt
CC(Sc1nc2c(cc1C#N)CCCCC2)C(=O)O (configuration not stated)	5.8	-2.4	7.8%	26.0%	3.9%
COc1ccc(-n2sc3ccc(F)cc3c2=O)cc1	nt	nt	4.15µM*	144.2%	nt
C#CCNC(=O)C1=C[C@@H](c2ccc(C#C)cc2)[C@H](CCCO)[C@@H](OCC)O1	-16.7	-2.6	?	5.3%	-2.2%
O=C(c1cc2ccccc2oc1=O)N1CCCN(C(=O)c2cc3ccccc3oc2=O)CC1	nt	nt	nt	nt	4.1%
O=C(CC(C(=O)O)c1cccc(Cl)c1)c1ccccc1 (configuration not stated)	-3.0	0.7	-5.7%	24.7%	-0.5%
CC(C)Oc1ccc(C(CC(=O)O)Cc2ccccc2)cc1 (configuration not stated)	2.3	-2.7	31.4%	19.3%	3.6%
COC(=O)c1ccccc1NC(=O)CN1CCC(C)CC1	6.3	10.4	-2.9%	-0.3%	-3.4%
Cc1ccc(C(=O)Nc2nc(C)c(C)s2)o1	62.2*	35.5*	nt	283.6%	-13.9%
COc1ccc(C)cc1S(=O)(=O)Nc1cccnc1	9.0	1.6	24.3%	6.57µM*	2.1%
Cc1c(/C=C/C(=O)c2ccc(Cl)s2)cnn1C	36.9	26.7*	71.0%	-8.0%	-14.7%
O=P(c1ccccc1)(c1ccccc1)C(O)c1ccccn1 (configuration not stated)	13.1	-1.3	22.0%	25.2%	-2.1%
CS(=O)(=O)c1ccc(C(=O)OC2CCOC2=O)cc1[N+](=O)[O-] (configuration not stated)	2.5	-0.9	6.57µM*	?	0.4%
COc1ccc(N2CCN(CC(=O)c3ccc(O)c(C)c3O)CC2)cc1	-7.9	-1.5	?	?	-6.3%
CC1CCCN(S(=O)(=O)c2ccc(NC(=O)CN3CCCCC3)cc2)C1 (configuration not stated)	-12.7	-3.3	-7.9%	?	6.5%
CC1CC(C)CN(C(=O)c2cc3ccccc3o2)C1 (configuration not stated)	nt	nt	?	-80.6%	nt
CCCCN(C(=O)CCCSc1nc2ccccc2[nH]1)c1c(N)n(Cc2ccccc2)c(=O)[nH]c1=O	-8.5	-1.7	?	?	-3.5%
Cc1ccc(-c2nc(-c3ccccc3)no2)cc1	64.1*	37.7*	nt	371.3%	1.6%
C/C=C(\C)C(=O)NCCN1C2=NC[C@H](C)N2C[C@@H]1Cc1ccc(OC)cc1	14.4	-1.5	45.8%	63.3%	-4.1%
Cc1cc(Cl)ccc1Nc1sc(C(=O)c2cc3cc(Cl)ccc3o2)c(N)c1C#N	nt	nt	nt	nt	-5.3%
O=C(Cn1cncn1)c1ccccc1Br	19.4	-2.4	34.0%	0.7%	3.3%
COc1cc(CCC(=O)N2CCN(c3ccc(N4CCOCC4)nn3)CC2)cc(OC)c1OC	-10.8	-10.1	nt	7.38µM*	-14.2%
CC(C)(C)c1csc(NC(=O)c2ccncc2)n1	18.8	13.6	-5.4%	35.9%	nt
O=[N+]([O-])c1ccc(C2OCCO2)cc1CS(=O)(=O)c1ccccc1	-9.6	2.6	5.4%	0.8%	nt
c1cncc(-c2noc(-c3ccco3)n2)c1	87.1*	55.9*	180.4%	?	-12.7%
SMILES	Shiga inhibitor	Cycloheximide cs	Pf growth 48h	Pf growth 96h	NS1 inh
O=C(NCc1ccco1)Nc1ccc(OC(F)(F)F)cc1	20.1	17.8*	?	?	-38.0%
COc1ccc(C(NC(=O)N2CC(C)OC(C)C2)C(Cl)(Cl)Cl)cc1F (configuration not stated)	1.7	-2.0	13.1µM*	3.29µM*	-4.7%
Nc1cccc(-c2nc3ccc(C(=O)c4ccccc4)cc3[nH]2)c1	61.4*	33.4*	94.0%	-5.0%	-1.4%
COc1ccc(NC(=O)c2cccc(S(=O)(=O)N3CCOCC3)c2)cc1	28.7	7.0	8.3%	-20.0%	0.7%
COc1ccc(NC(=O)CC2C(=O)N(c3ccc(Cl)cc3)C(=S)N2CCc2ccncc2)cc1 (configuration not stated)	-10.7	-1.8	?	13.1µM*	22.4%
COc1cccc(N2CCN(CC(=O)NC3=Nc4ccccc4N=C(C)C3c3ccccc3)CC2)c1 (configuration not stated)	-10.6	-1.1	?	?	-8.8%
Cc1ccc(-n2nc3ccc(NC(=O)/C=C/c4ccco4)cc3n2)cc1	74.1*	21.8*	69.1%	4.1%	9.8%
O=C(Nc1ccccc1)C(=O)Nc1ccccn1	168.5*	62.9*	444.2%	117.2%	-26.3%
CSc1ccccc1NC(=O)c1cc(-c2cccs2)on1	55.8*	15.3	43.8%	nt	-59.0%
CCCOC(=O)c1ccc(NC(=O)c2cc(OC)c(OC)c(OC)c2Br)cc1	-5.3	-2.5	-16.1%	11.3%	-12.0%
CN(C(=O)COC(=O)c1ccc(Cl)nc1)C1CCS(=O)(=O)C1 (configuration not stated)	-19.7	-1.0	-4.3%	13.6%	nt
Cc1ccc(NC(=O)CSc2n[nH]c(-c3cccnc3)n2)cc1Cl	11.9	-2.6	2.4%	3.8%	15.6%
O=C(Nc1cccc(/C=C/c2ccccn2)c1)c1ccc(-n2cncn2)c([N+](=O)[O-])c1	nt	nt	5.22µM*	4.65µM*	nt
CC(=O)c1ccc(NC(=O)c2ccc3nc(C)sc3c2)cc1	nt	86.7*	0.6%	31.1%	8.9%
Cc1ccc(S(=O)(=O)N(CC(=O)Nc2cccc(C)c2C)C(=O)N2CCN(C)CC2)cc1	nt	nt	-3.4%	18.6%	nt
C/C(=N\OC(=O)NC1CCCCC1)c1sc(-c2ccccc2)nc1C	90.0	25.2	7.4%	?	-7.1%
CC#CCCC(=O)N1C=Cc2ccccc2C1C#N (configuration not stated)	-4.8	-1.7	2.33µM*	0.0%	-2.9%
CC1CCCCN1C(=O)C1CCN(c2nc(-c3ccccc3)nc3c2CCC3)CC1 (configuration not stated)	4.7	3.5	7.38µM*	?	-0.9%
O=C(COC(=O)c1ccccc1[N+](=O)[O-])c1ccc(C2CCCCC2)cc1	71.0*	59.9*	18.0%	-1.8%	?
CC(C)(C)NC(=O)C(c1ccncc1)N(Cc1ccc(F)cc1)C(=O)c1ccc(-c2ccccc2)[nH]1 (configuration not stated)	21.9	13.3	?	?	nt
CCOc1ncccc1C(=O)Nc1ccc(OC)c(S(=O)(=O)N2CCOCC2)c1	nt	nt	31.0%	16.1%	nt
CC(C)N1CCN(Cc2ccc(C#CCCO)cc2)CC1CCO (configuration not stated)	-14.4	-0.7	30.6%	23.0%	1.3%
Cc1cccc(C(=O)OCC(=O)N2CCCCCC2)c1	nt	nt	139.0%	37.5%	nt
NNc1ccc(Cc2ccc(Cl)cc2Cl)nn1	15.6	-3.1	321.7%	?	nt
O=C(O)Cn1cc(/C=C2/SC(=O)N(CC(=O)N3CCCCCC3)C2=O)c2ccccc21	-5.3	9.9	25.8%	?	nt
